We go through 36 compounds from PubChem BioAssay.

For the assay, the system named is Sonic hedgehog protein (Shh). The assay can be described thus: small-molecule binders of Shh protein, primary screen, biochemical, small-molecule microarray, 635/667 nm fluorescence (AID 1151).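 Further: Shh protein binding to compounds spotted on small-molecule microarray slides; score combines spot fluorescence intensity with signal-to-noise across triplicate slides.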 The note with it: small-molecule microarray binding, 635 nm fluorescence; higher = more signal.
In turn, `CC(CCN1CCCc2nc(C)c(C)cc21)=NOC(C)CN1CCCCc2nc(C)c(C)cc21` (stereo unspecified) yielded a composite z-score of 1.05. Under `CCN1C(=O)[C@@H]2[C@H]3C(=CC[C@@H]2C1=O)C1(OCCCO1)[C@H]1O[C@H]1[C@H]3O` stands 0.956; under `Cc1ccc(S(=O)(=O)N[C@@H]2COC(=O)[C@@H](C)COC(=O)CC=C[C@H]2C)cc1`, 0.472.

In turn, `COC(=O)C1=C(C)N(Cc2ccccc2)[C@]23O[C@](C(=O)OC)(C(=O)N2[C@@H]1c1ccccc1)C(C(=O)OC)=C3C(=O)OC` came in with a composite z-score of 0.657. Under `CC(C)CON=C1C[C@@H](O)[C@@H](O)[C@@H]2[C@@H]3C(=O)N(c4ccc(F)cc4F)C(=O)[C@@H]3CC[C@H]12` stands 1.25. `CCOC(=O)CCN1C(=O)[C@H]2[C@H]3[C@H](O)[C@H](O)CC(=NOCC(C)C)[C@H]3CC[C@H]2C1=O` gave a composite z-score of -0.249. In the case of `CC(C)=CCCC(C)=CCON=C1C[C@@H](O)[C@@H](O)[C@@H]2[C@@H]3C(=O)N(C(C)(C)C)C(=O)[C@@H]3CC[C@H]12`, the composite z-score was 0.435.

`C[C@H]1CC[C@H]2C(=O)O[C@H](COc3ccc(C(C)(C)C)cc3)CN2[C@@H]1c1ccc(Br)cc1`: the composite z-score was 0.48. Under `COC(=O)CC=C[C@@H](C)[C@@H](C=NO[C@@H]1O[C@H](COC(C)=O)[C@@H](OC(C)=O)[C@H](OC(C)=O)[C@H]1OC(C)=O)NS(=O)(=O)c1ccc(C)cc1` stands 0.629; under `CCOC(=O)[C@H](CC(C)C)NC(=O)CCC1CC(OC(=O)NCc2cccc3ccccc23)CC2(CCCC(COC(=O)NCc3ccncc3)O2)O1` (stereo partly specified), 1.25; under `CC(CCN1CCCc2nc(C)c(C)cc21)=NO[C@@H](C)c1cc(-c2c(C)cc(C)cc2C)no1`, 0.54.

`O=C1[C@H]2[C@H]3[C@H](O)[C@H](O)CC(=NO[C@@H]4O[C@H](CO)[C@@H](O)[C@H](O)[C@H]4O)[C@H]3CC[C@H]2C(=O)N1c1cccc(Oc2ccccc2)c1` gave a composite z-score of 1.09. On to `CCOC(=O)NN=C1C[C@@H](O)[C@@H](O)[C@@H]2[C@@H]3C(=O)N(c4ccc(F)cc4F)C(=O)[C@@H]3CC[C@@H]12`, for which the composite z-score was found to be 0.219. `C[C@H]1CC[C@H]2C(=O)OC(CO)CN2[C@@H]1c1ccc(Br)cc1` (stereo partly specified) registered a composite z-score of 0.661. Under `Cn1c(=O)n2n(c1=O)[C@H]1[C@H](O)[C@@H]3O[C@@H]3C(=NOCc3ccccc3)[C@H]1CC2` stands 0.378. With `O=c1n(-c2ccccc2)c(=O)n2n1CC[C@@H]1C(=NOCc3ccccc3)[C@H]3O[C@H]3[C@@H](O)[C@@H]12` the figure was -0.0835; with `C[C@@H]1CC[C@H]2C(=O)O[C@@H](Cc3ccccc3)CN2[C@H]1c1ccc(Br)cc1`, 0.656. Compound `CO[C@H]1COC(=O)[C@@H](C)COC(=O)[C@H](C)NC(=O)CC=C[C@H]1C` showed a composite z-score of 1.6.

Take `CO[C@H]1COC(=O)CC=C[C@H](C)[C@@H](OC)COC(=O)[C@@H](C)COC(=O)CC=C[C@@H]1C`: the composite z-score came to 2.12.

On to `COC(=O)CC=C[C@@H](C)[C@@H](C=NOCC[C@@H]1C=C[C@H](OC(C)=O)[C@@H](COC(C)=O)O1)NS(=O)(=O)c1ccc(C)cc1`, for which the composite z-score came out at 0.554. On to `CCOC(=O)CCN1C(=O)[C@H]2[C@H]3[C@H](O)[C@H](O)CC(=NNC(=O)OCc4ccccc4)[C@@H]3CC[C@H]2C1=O`, for which the composite z-score came out at 1.26. With `CC(C)=CCCC(C)=CCON=C1C[C@@H](O)[C@@H](O)[C@@H]2[C@@H]3C(=O)N(Cc4ccccc4)C(=O)[C@@H]3CC[C@@H]12` the figure was 1.88; with `C[C@@H](ON=C1[C@H]2CCn3c(=O)n(-c4ccccc4)c(=O)n3[C@H]2[C@H](O)[C@@H]2O[C@H]12)c1cn([C@@H]2COC[C@H]2O)nn1`, 0.438. With `COc1cc(O)c(C(=O)C=Cc2ccc3c(c2)OCO3)c(OC)c1` the figure was 0.782; with `COC(=O)CC=C[C@@H](C)[C@@H](C=NO[C@H](C)c1cn([C@H](CO)Cc2ccccc2)nn1)NS(=O)(=O)c1ccc(C)cc1`, 0.285; with `COc1ccc(O[C@H]2C=C[C@@H](c3ccccc3)O[C@@H]2COC(=O)CCC(C)=NO[C@@H]2O[C@H](COC(C)=O)[C@@H](OC(C)=O)[C@H](OC(C)=O)[C@H]2OC(C)=O)cc1`, 0.918.

`CCOC(=O)NN=C1C[C@@H](O)[C@@H](O)[C@@H]2[C@@H]3C(=O)N(Cc4ccc5c(c4)OCO5)C(=O)[C@@H]3CC[C@H]12` displayed a composite z-score of 0.14.

The compound `CCOC(=O)[C@H](CC(C)C)NC(=O)CCC1CC(OC(=O)NCc2cccc3ccccc23)CC2(CCCC(COC(=O)NCCC(C)C)O2)O1` (stereo partly specified) gave a composite z-score of 0.784.

For the compound `CC(C)=CCCC(C)=CCON=C1C[C@@H](O)[C@@H](O)[C@@H]2[C@@H]3C(=O)N(C[C@@H]4CCCO4)C(=O)[C@@H]3CC[C@H]12`, the composite z-score is 1.67. With `CC=CC1=C(CO)C(=O)[C@@H]2O[C@@H]2C1=O` the figure was 1.72. With `CO[C@H]1COC(=O)CCC[C@@H](C)[C@H](OC)COC(=O)[C@@H](C)NC(=O)CC=C[C@@H]1C` the figure was 2.1; with `COc1ccc(O[C@H]2C=C[C@@H](c3ccccc3)O[C@@H]2COC(=O)CCC(C)=NOC[C@@H](O)[C@H]2O[C@@H]3OC(C)(C)O[C@@H]3[C@H]2O)cc1`, 1.14; with `O=C(NN=C1C[C@@H](O)[C@@H](O)[C@@H]2[C@@H]3C(=O)N(Cc4ccccc4)C(=O)[C@@H]3CC[C@@H]12)OCc1ccccc1`, -0.0067. In turn, `CCOC(=O)[C@H](CC(C)C)NC(=O)CCC1CC(OC(=O)NCc2cccc3ccccc23)CC2(CCCC(COC(=O)NCCc3ccc(Cl)cc3)O2)O1` (stereo partly specified) displayed a composite z-score of 0.728. Compound `CO[C@@H]1C=CCC(=O)N2CCC[C@H]2C(=O)OC[C@@H](C)C(=O)OC[C@H]1C` showed a composite z-score of 1.68. In the case of `CC(C)CON=C1C[C@@H](O)[C@@H](O)[C@@H]2[C@@H]3C(=O)N(C4CCCCC4)C(=O)[C@@H]3CC[C@H]12`, the composite z-score came to 0.72.
